Assay outcomes from PubChem.
Tau fibril FP = inhibitors of human tau fibril formation; K18 P301L tau heparin fibrillization, Alexa594 FP, 6 h; Potency, µM (doses to about 57.7 µM), without a hit: at the highest dose activity, negative = inhibition, actives largely listed as inhibitors; 280,000 tested, 0.39% active; P10636; AID 1468; further: nearly all actives have a fitted effect of over 55% in size
Target sequence (P10636 561-689 P618L limits assumed): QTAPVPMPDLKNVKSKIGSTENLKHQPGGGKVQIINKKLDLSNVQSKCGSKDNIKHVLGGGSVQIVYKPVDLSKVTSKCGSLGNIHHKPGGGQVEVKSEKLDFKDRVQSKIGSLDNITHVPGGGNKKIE
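Human K18 P301L fragment (15 uM unlabeled plus 0.24 uM Alexa 594-labeled) in 100 mM sodium acetate pH 7 with compound, aggregation induced by 20 uM heparin for 6 hr at 37 C. ThT (30 uM) added for 1 hr, then Alexa 594 FP read.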
Tau fluor cs = counter-screen for tau fibril formation inhibitors; tau K18 P301L Alexa594 fluorescence, heparin fibrillization; Potency, µM (series often up to 57.7 µM), inactives show at the top dose activity change, negative = decrease; 280,000 tested, 0.93% active; further: nearly all actives have a fitted effect of over 55% in size
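Human tau K18 P301L (15 uM unlabeled, 0.24 uM Alexa 594-labeled) in 100 mM sodium acetate pH 7 with 20 uM heparin, 6 hr at 37 C. ThT 30 uM added, 1 hr ambient; Alexa 594 FP and total fluorescence read at 555/632 nm.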
RORgamma inh = blocks mouse ROR gamma transcriptional activity; P51450; Drosophila S2 Gal4-RORgamma UAS-luciferase reporter, 20 h; Potency, µM (series often up to 53.6 µM), without a hit: at the highest dose activity change, negative = inhibition, usual class: inhibitors; 310,000 tested, 5.4% active; AID 2551; further: nearly all actives have a fitted effect of over 60% in size
Target sequence (P51450 whole entry, looked up, the tested form may be a part): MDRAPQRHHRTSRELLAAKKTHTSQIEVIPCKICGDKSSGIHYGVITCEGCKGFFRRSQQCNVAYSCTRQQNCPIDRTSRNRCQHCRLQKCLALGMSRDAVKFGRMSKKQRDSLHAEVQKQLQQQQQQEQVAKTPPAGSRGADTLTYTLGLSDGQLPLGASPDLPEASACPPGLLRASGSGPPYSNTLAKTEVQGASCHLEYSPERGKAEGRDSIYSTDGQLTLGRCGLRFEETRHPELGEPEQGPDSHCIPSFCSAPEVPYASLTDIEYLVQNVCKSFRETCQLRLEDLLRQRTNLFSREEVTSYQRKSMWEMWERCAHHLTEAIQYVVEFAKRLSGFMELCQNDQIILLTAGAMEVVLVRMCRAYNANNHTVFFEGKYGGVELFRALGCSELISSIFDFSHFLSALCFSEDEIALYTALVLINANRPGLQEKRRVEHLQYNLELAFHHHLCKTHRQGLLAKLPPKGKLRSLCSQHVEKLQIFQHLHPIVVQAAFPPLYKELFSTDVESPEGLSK
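Drosophila S2 cells stably expressing Gal4-DBD/mouse RORγ fusion under metallothionein promoter plus UAS-luciferase; compound 1 h, then 700 uM CuSO4 induction for 20 h at ambient temperature; inhibition read as reduced luminescence.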
VP16 counter = inhibits Gal4-VP16 luciferase reporter, ROR gamma counter-screen. Drosophila S2 Gal4-VP16 UAS-luciferase, luminescence, 20 h. 310,000 tested, 3.5% active. AID 2546. Potency, µM (highest dose often 53.6 µM), for inactives: top-dose activity, negative = inhibition, most hits filed as inhibitors;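 further: Gal4-VP16 expression switched on by copper sulfate through the metallothionein promoter; nearly all actives have a fitted effect of over 50% in size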
Tau ThT inhib = tau fibrillization inhibition (ThT binding). recombinant tau K18 P301L (four-repeat tau fragment), heparin-induced fibrillization, ThT fluorescence. Potency, µM (top dose mostly 57.4 µM), for inactives: at the highest dose activity, negative = inhibition, hits mostly inhibitors. 270,000 tested, 2.1% active. AID 1460; further: nearly all actives have a fitted effect of over 55% in size
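Tau K18 P301L fragment (15 uM unlabeled plus 0.24 uM Alexa 594-labeled) in 100 mM sodium acetate pH 7 with compound, fibrillization induced by 20 uM heparin for 6 hr at 37 C. Thioflavin T (30 uM) added, fluorescence read after 1 hr (ex 450, em 510 nm).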
Active calls of the source: *; ? = inconclusive; nt = no result shown; [ ] = dose if it differs, or a comment. In the library only some 7.3% were active in any assay of this set; here they are far more common. The call rests on the fitted dose curve; in most records, active means well fitted curve in the direction sought with a large enough effect; inconclusive means small, poorly fitted or top-dose-only effect, or another doubt; inactive means no such curve, though single readings can be large; an effect the other way counts as inactive or inconclusive. On the % scale 0 is the no-effect control and ±100 the full control effect; potency means the concentration at half of the fitted maximal effect.

SMILES	Tau fibril FP	Tau fluor cs	RORgamma inh	VP16 counter	Tau ThT inhib
CCN(CC(=O)NCc1cccs1)C(=O)C(c1ccccc1)c1ccccc1	nt	nt	7%	-3%	nt
C=CCc1cccc(/C=N/NC(=O)CN2CCN(Cc3ccccc3)CC2)c1O	nt	nt	1.1µM*	10µM*	nt
Cc1ccc(CNC(=O)c2cc(Cl)cc(Cl)c2)n1C	nt	nt	-20%	-5%	nt
O=C(CCl)N(c1ccc(Cl)cc1)c1c[nH]c2ccccc12	6%	?	4.5µM*	10µM*	?
Cc1ccc(-n2c(N)c(C(N)=O)sc2=S)c(C)c1	3%	-14%	-6%	7%	-8%
Cc1nc(CC(=O)c2ccc(O)cc2O)cs1	-3%	-9%	28%	-21%	-11%
NS(=O)(=O)c1ccc(NC(=S)N2CCN(C(=O)C3CCCO3)CC2)cc1 (configuration not stated)	nt	nt	-31%	-1%	nt
COc1cc(/C=N/Nc2nc3ccccc3s2)ccc1OC(=O)c1ccccc1F	12%	7.1µM*[quencher]	?	?	?
C=CCn1c(CNc2ccccc2)nnc1SCC(=O)N/N=C/c1ccccc1O	10%	-19%	10µM*	16µM*	-6%
CCCOC(=O)c1ccc(Oc2cn[nH]c2-c2ccc(OCC(=O)NN)cc2O)cc1	6%	28µM*[quencher]	-3%	4%	-6%
O=c1oc2c(CN3CCOCC3)c(O)c(Cl)cc2c2c1CCCC2	-13%	-2%	11µM*	-4%	?
Cc1ccccc1Nc1nc(Nc2ccccc2C)nc(SC2=NCCS2)n1	-15%	-26%	6.3µM*	7.1µM*	-24%
CCc1cc2c(SCC(=O)c3ccc(C)cc3)ncnc2s1	1%	-6%	-12%	0%	-6%
Cc1c(CC(=O)NCc2ccccc2Cl)c(=O)oc2cc(O)ccc12	-14%	-11%	nt	nt	?
COc1ccc(-n2nc(C)c3c(C(F)(F)F)cc(-c4cccnc4)nc32)cc1	-5%	-17%	nt	nt	-6%
CS(=O)(=O)NC(=O)CCC/C=C\C[C@H]1C(=O)C[C@@H](O)[C@@H]1/C=C/[C@@H](O)COc1ccccc1	nt	nt	?	-11%	nt
S=c1[nH]nc(-c2ccccn2)n1/N=C/c1ccc(-c2ccccc2Br)o1	14%	-18%	10µM*	0%	?
CCOc1cc(N2CCOCC2)c(OCC)cc1NC(=O)c1ccccc1C	8%	-6%	-4%	10%	-1%
COc1ccc(NN=Nc2nc3c([nH]2)c(=O)n(C)c(=O)n3C)cc1	?	?	3%	-2%	25µM*
Cc1ccc(/C=N/N=C2/NC(=O)C(CC(=O)Nc3ccccc3)S2)o1 (configuration not stated)	-10%	-14%	11µM*	-5%[10 µM]	-9%
CN(C)c1ccc(NC(=O)c2ccc(Cn3cc([N+](=O)[O-])cn3)cc2)cc1	14%	?	?	-5%	13µM*
Cc1cc(C)n(CCNC(=O)c2ccc3c(c2)OCO3)n1	nt	nt	0%	3%	nt
CN(Cc1ccccc1)S(=O)(=O)c1ccc(-c2cnc(C3CC3)o2)cc1	-3%	-10%	nt	nt	-4%
CC(C)(C)OC(=O)CNC(=O)c1nc[nH]c1C(=O)N1CCN(c2ccccc2)CC1	nt	nt	13µM*	-24%	nt
COc1ccc(N2CCN(C(=O)C3CCN(S(=O)(=O)c4cn(C)cn4)CC3)CC2)cc1	-3%	2%	nt	nt	0%
SMILES	Tau fibril FP	Tau fluor cs	RORgamma inh	VP16 counter	Tau ThT inhib
Cc1ccc(C)c(N2CCN(S(=O)(=O)c3ccc4oc(=O)c5ncn(C)c5c4c3)CC2)c1	-1%	3%	nt	nt	2%
COc1ccccc1Nc1nc(C)cc(C)c1C(N)=O	5%	1%	7%	2%	-3%
C/C(=N\NC(=S)NC1CCCCC1)c1cccc(C(F)(F)F)c1	-7%	-11%	?	2.5µM*	-2%
COc1cc(SC)ccc1C(=O)Nc1ncc(C)s1	-1%	-18%	2.5µM*	?	-15%
Cc1cccc(NC(=S)N2CCC(N(C)CC3CCCO3)CC2)c1 (configuration not stated)	5%	-4%	-12%	-11%	-5%
O=[N+]([O-])c1ccc(COc2ccc(-c3[nH]ncc3-c3ccccc3)c(O)c2)cc1	?	?	7.1µM*	5.6µM*	-6%
Cn1cccc1/C=N/NC(=O)c1cccnc1	6%	-14%	-40%	1%	-15%
O=C(O)c1cc(/C=C/c2ccc(N3CCOCC3)c([N+](=O)[O-])c2)nc2ccccc12	-5%	-22%	-41%	?	14µM*
CC1(C)CCCN(C(=O)c2ccc3c(c2NCCO)C(=O)c2ccccc2C3=O)C1	18%	?	28%	?	14µM*
O=C(c1ccccc1)N1N=C(c2ccccc2)CC1(O)C(F)(F)F (configuration not stated)	nt	nt	-24%	-18%	nt
Nc1oc2ccccc2c(=O)c1-c1ccc2c(c1)OCO2	nt	nt	-14%	3%	nt
O=c1cc(-c2ccccc2)c2cc(Cl)c3c(c2o1)CN(Cc1ccccc1)CO3	-7%	-23%	nt	nt	-7%
COc1ccc(-n2ncc3c2CC(C)(C)CC3NC(=O)CN2CCOC2=O)cc1 (configuration not stated)	nt	nt	-10%	-4%	nt
CCOC(=O)c1cnc(-n2nc(C)cc2C)nc1N(C)C	2%	-5%	1.1µM*	4.5µM*	-5%
COc1ccc(Nc2ncc(C(=O)Nc3cccc(OC)c3)c3ccccc23)cc1	7%	14µM*[quencher]	nt	nt	?
COc1ccc(NC(=S)Nc2cccc(C(F)(F)F)c2)c(C)c1	1%	-8%	10µM*	?	1%
Cc1ccc2nc3cc([N+](=O)[O-])cc([N+](=O)[O-])c3cc2c1	?	?	?	2.2µM*	3.2µM*
CCc1n[nH]c(=S)n1/N=C/c1ccc(N(CC)CC)cc1	2%	-29%	2.8µM*	6.3µM*	?
CC(C)(C)C(=O)Nc1sc2c(c1-c1nc3ccccc3[nH]1)CCCC2	?	?	0.79µM*	?	-4%
O=C(N/N=C(/CC(=O)c1cccs1)C(F)(F)F)c1ccc(O)cc1	14%	-17%	18µM*	?	?
Cc1ccccc1C(=O)NNS(=O)(=O)c1cccc([N+](=O)[O-])c1	nt	nt	-12%	1%	nt
Cn1cnnc1Sc1ccc(/C=C(\CCC(=O)O)c2nc3ccccc3s2)cc1[N+](=O)[O-]	4%	4%	3%	12%	5%
CC(c1ccc(F)cc1)n1c(Cn2ncc3ccccc3c2=O)n[nH]c1=S (configuration not stated)	-3%[2.34 µM]	-21%	-42%	24%	-17%
COC(=O)c1ccc(NC(=O)CCS(=O)(=O)c2ccc3c(c2)NC(=O)C(C)S3)cc1 (configuration not stated)	nt	nt	-39%	7.1µM*	nt
Cc1ccc(C(=O)N2CCC(c3c[nH]c4ccccc34)(c3c[nH]c4ccccc34)CC2)cc1	6%	?	nt	nt	-6%
COc1ccc(Br)cc1CNC(=O)C1CCCCN1S(=O)(=O)c1ccc(F)cc1 (configuration not stated)	-5%	-22%	nt	nt	-12%
O=C(Nc1ccc(N2CCCC(O)C2)cc1)c1snc2c(=O)[nH]cnc12 (configuration not stated)	0%	-29%	-20%	-19%	3.5µM*
Cc1cccc(NC(=S)NN(Cc2ccccc2)c2ccccc2)c1C	2%	-12%	3.5µM*	3.5µM*	-8%
Nc1nc2ccccc2n1/N=C/c1ccc([N+](=O)[O-])s1	-6%	-7%	-25%	?	?
Cc1c(C(=O)NC2CCCc3ccccc32)oc2ccccc12 (configuration not stated)	-14%	-21%	4.5µM*	8%	?
